# Screens as filed in PubChem.
# In the library only some 3.6% were active in any assay of this set; here they are far more common.
# BoNT-F LC inh: BoNT F light chain protease inhibition; Multiplex microsphere protease cleavage assay, flow cytometry; inhibition, % at 10 µM; 360,000 compounds, 0.22% hits; AID 588497; in the data active = inhibition above about 35%, passing the limit was not always enough; inconclusive = no clear call, values can overlap the other calls; note: plate controls were buffer without enzyme for full effect and enzyme alone for no effect
# BoNT-A LC inh2: BoNT A light chain protease inhibition; inhibition, % at 10 µM; 360,000 compounds, 0.17% hits; multiplex microsphere protease substrate cleavage, flow cytometry; AID 588499; note: plate controls were buffer without enzyme for full effect and enzyme alone for no effect
# Anthrax LF prot: inhibitors of Bacillus anthracis lethal factor protease; P15917; 360,000 compounds, 0.12% hits; multiplex microsphere protease cleavage assay, LF; inhibition, % at 10 µM; note: plate controls were buffer without enzyme for full effect and enzyme alone for no effect
# Autofluor counter: compound fluorescence in toxin protease inhibitor counterscreen; 360,000 compounds, 3.1% hits; fluorescence intensity (concentration not given with the values); compound autofluorescence counterscreen, microsphere flow cytometry; stronger effect = higher value; AID 624483; in the data active = fluorescence intensity above about 16000; inconclusive = no clear call, values can overlap the other calls
# MazF activator: MazEF (E. coli) toxin RNase activation | activation, % at 20 µM | 350,000 compounds, 0.32% hits | P0AE70 | FAM/BHQ RNA-DNA oligo cleavage fluorescence, 5 h | AID 504720; in the data active = activation above about 50%
# Active calls of the source: *; ? = inconclusive; / = no result shown. Cut-off read from the data, not from the text of the source, unless noted: active = inhibition above about 30%; inconclusive = no clear call, values can overlap the other calls; inactive = below that.
SMILES,BoNT-F LC inh,BoNT-A LC inh2,Anthrax LF prot,Autofluor counter,MazF activator
COc1ccc(OC)c(S(=O)(=O)NCc2ccccc2)c1,-5.9,-1.1,-3.1,16582*,6.4
CC(C)NC(=O)/C(=C\c1cccc([N+](=O)[O-])c1)NC(=O)c1ccccc1,-1.4,2.0,-2.1,22798*,-0.1
Cn1c(N2CCCCC2)nc2c1c(=O)[nH]c(=O)n2C,-1.4,-0.5,-5.0,16214*,1.4
Cc1ccc(NCCC(=O)c2ccc(Cl)cc2)cc1,-0.7,-0.6,0.3,10041,3.2
O=C(C[n+]1cc(Br)cc(Br)c1)c1ccc(Cl)cc1,-11.2,8.0,5.3,3666,3.6
COc1ccc(-c2nonc2NC(=O)c2ccco2)cc1OC,3.7,0.6,-1.4,4283,6.9
Cc1ccccc1NC(=O)c1ccc(CSc2ncccn2)cc1,-0.2,-0.4,-2.0,16598*,-1.0
Cc1ccc(CNC(=O)c2cccc(-n3cnnn3)c2)cc1,0.0,-0.2,-0.2,23751*,4.1
CCC(CC)C(=O)N(C)c1c(C)nc2c(OCc3ccccc3C)cccn12,0.3,-0.1,2.0,3352,/
Cc1c(Br)c([N+](=O)[O-])nn1C(C)C(=O)NCc1ccco1 (centres undefined),-14.4,-0.5,-4.1,2516,2.8
CN(C)c1nc(OCCNC(=O)COc2ccc(Cl)cc2Cl)nc(N(C)C)n1,0.1,-0.2,-2.5,22763*,0.2
CCN(CC)c1ccc(/C=N/NC(=O)c2nnn(-c3nonc3N)c2CN(C)C2CCCCC2)cc1,-5.8,-0.5,-5.8,4092,-19.7
Cc1ccc(NC(=O)C2CCN(S(=O)(=O)c3ccc4c(c3)CCCC(=O)N4)CC2)c(Br)c1,-3.9,0.5,-1.0,5439,9.4
CCOC(=O)C1CCN(CC(O)COc2ccc(C(=O)CC)cc2)CC1 (centres undefined),-1.3,0.3,-2.7,22284*,3.1
COc1ccc(CCNC(=O)C2CCN(S(=O)(=O)N3CCCCCC3)CC2)cc1OC,4.4,2.7,-6.3,22454*,3.7
CCOC(=O)CSc1nnc2c3ccccc3n(CC)c2n1,?,-2.2,9.1,4353,4.4
COc1ccc(OCC(=O)NC2CCSc3ccccc32)cc1 (centres undefined),-4.8,-0.3,-1.3,3522,-0.3
CCCc1cc(C(N)=O)c(NC(=O)c2ccco2)s1,-4.1,-2.0,-1.4,16987*,16.6
CCc1nc2oc3ccccc3c(=O)c2c(=O)n1-c1ccccc1,3.0,0.2,0.5,16529*,0.4
CCOC(=O)CSc1n[nH]c(-c2ccco2)n1,-1.1,-0.3,-4.5,5814,2.1
O=C(NN1C(=O)/C(=C/c2cccnc2)SC1=S)C(c1ccccc1)c1ccccc1,-2.0,-1.3,-1.5,21106*,-16.1
CCOc1ccc(NC(=O)c2ccccc2C(=O)c2ccccc2)cc1OCC,?,2.4,-13.5,2937,-6.3
O=C(CCc1n[nH]c(=O)[nH]c1=O)N1CCOCC1,3.7,0.1,-0.1,6245,5.9
CC1(C)CC(=O)C2=C(C1)N(Cc1ccco1)C(=O)C2(NC(=O)c1cccnc1)C(F)(F)F (centres undefined),-1.1,?,-3.3,20736*,9.2
Cc1ccc(CSCC(=O)Nc2ccc3c(c2)OCO3)cc1,-1.2,0.2,-4.8,22179*,9.3
SMILES,BoNT-F LC inh,BoNT-A LC inh2,Anthrax LF prot,Autofluor counter,MazF activator
OCCC1CN(CC2CCCCC2)CCN1C1CCCC1 (centres undefined),16.8,3.9,-8.7,2997,-1.1
COc1ccc(-n2nnnc2C(CCc2ccccc2)N2CCN(C/C=C/c3ccccc3)CC2)cc1 (centres undefined),-14.8,-1.2,-9.4,6559,/
CC(OC(=O)c1cccc(S(=O)(=O)N2CCCCC2)c1)C(=O)NC1CCCCC1C (centres undefined),-0.6,2.0,-1.0,5665,5.4
CCc1nc2ccc(C)cc2c(C(=O)NC2CCCCC2C)c1C (centres undefined),3.5,?,-8.3,18786*,6.3
Nc1nnnn1/N=C/c1ccc(O)cc1,0.0,-0.5,1.7,9263,2.9
CSc1ccc(/C=N/n2nnnc2N)cc1,1.0,0.6,-1.4,22907*,2.1
COC(=O)CSc1nc2cc3c(cc2cc1C)OCCO3,-1.3,0.8,0.6,13228,-0.2
CCCN(CCC)S(=O)(=O)c1ccc(NC(=O)COc2ccccc2)cc1,-0.8,?,1.8,16179*,1.8
Cc1c(NC(=S)/C=C2\N(C)c3ccccc3C2(C)C)c(=O)n(-c2ccccc2)n1C,6.6,4.3,-4.1,19375*,-4.3
Cc1ccc(C2(C(F)(F)F)NC(=O)N3CCN=C3S2)cc1 (centres undefined),2.8,?,-2.7,21208*,6.5
COc1cccc(/C=C/C(=O)OCC(=O)c2c[nH]c3ccccc23)c1OC,-9.0,39.1*,14.9,4789,22.3
O=C(NCCc1cccs1)Nc1nnc([C@H]2C[C@H](O)[C@@H](CO)O2)s1,-7.1,0.1,-2.7,3542,/
Cc1cccc(NC(=O)CCc2nnc3ccc(NCc4ccco4)nn23)n1,-2.7,-0.2,-1.8,5468,4.2
COc1ccc(CNC(=O)C2CCN(S(=O)(=O)c3ccc4c(c3)CC(C)N4C(=O)C3CC3)CC2)cc1 (centres undefined),4.4,0.1,1.3,6336,7.8
COc1ccc(N2CCN(CC(=O)N3CCC(C)CC3)CC2)cc1,-4.2,-3.0,-1.1,17583*,2.3
CCOc1ccc(-c2nnc(SCC(=O)N(CC)CC)n2N)cc1,-4.9,-4.5,0.9,21180*,-1.0
O=C(CN(C(=O)CNC(=O)c1ccco1)c1ccc(F)cc1)NC1CCCCC1,2.3,1.2,-1.8,5215,10.2
C/C(=N\NC(=O)c1ccncc1)c1cc2ccccc2oc1=O,-1.4,0.0,0.0,2187,4.7
c1ccc2c(c1)nnn2-c1ncnc2sc3c(c12)CCCC3,-3.4,-1.9,-0.4,23314*,-13.9
COc1ccc(N2CC(C(=O)NCCCN3CCOCC3)CC2=O)cc1 (centres undefined),2.3,0.5,1.4,23842*,3.3
Cc1ccc(C(=O)OCn2ncc(Cl)c(Cl)c2=O)cc1,-4.9,-2.3,-2.0,17159*,3.5
Cc1nc2cc(C)c(C)cc2s1,2.8,0.6,1.2,4430,5.9
COc1ccc(OCC(=O)Nc2cccc(OC)c2)cc1,-4.4,-2.9,-5.0,17719*,0.9
CS(=O)(=O)c1nc(S(=O)(=O)c2ccc(Cl)cc2)c(NCCCN2CCOCC2)s1,-1.5,0.4,-1.2,4389,-0.3
COc1ccc(C(C)(C)NC(=O)C2CCC(=O)N(C3CCCC3)C2)cc1OC (centres undefined),-2.7,-0.6,-3.1,5430,0.5
CC(=O)Nc1ccc(NC(=O)C(C)OC(=O)c2ccc3ccccc3n2)cc1 (centres undefined),/,/,/,/,11.0
Cc1ccc2nc(C)cc(C(=O)NC3CCCCCC3)c2c1,1.5,-0.3,-7.7,2914,-8.2
CCCCN(CCCC)S(=O)(=O)c1ccc(NC(=O)Cc2cccs2)cc1,1.0,1.1,-2.2,23090*,1.6
Cc1ncc(CC(=O)n2cc(C(=O)c3cc(F)ccc3O)cn2)s1,-1.6,?,0.5,24032*,-8.3
